# Values joined by “and” are separate entries in the source; they are usually repeats but may differ in a detail not shown here. Identical values can stand only once. ± gives the standard deviation of the averaged measurements.
# Tested on: HCC1569
# Experiment: cell number relative to DMSO (% of DMSO); higher = more cells (less growth inhibition / toxicity)
# Settings: concentration: 10 µM; 24 h
# Procedure, shortened: (§1)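 After 24 h at 37 °C with compounds at 10 µM, in triplicate, HCC1569 and TDF cells were fixed with 3.7% formaldehyde. Immunostaining used a rabbit anti-H1.0 antibody and an AlexaFluor 647 secondary, with DAPI, and six fields per well were imaged at ×10. H1.0 nuclear intensity or cell number is presented as percent of the plate control, from the median of replicates, with HCC1569 values smoothed for positional effects.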
# 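Further: TDF denotes transformed human dermal fibroblasts of mesenchymal origin.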
row,SMILES,cell number
1,C=C1C(=O)C23C(O)C1CCC2C12COC3(O)C(O)C1C(C)(C)CCC2O (centres undefined) [Rubescensin A],90.8
2,CC(C)C[C@@H](C(=O)O)c1cc(-c2ccc(C(F)(F)F)cc2)cc(-c2ccc(C(F)(F)F)cc2)c1,98.7
3,Cl.N=C(N=C(N)N)N1CCOCC1 [Moroxydine.HCl],106
4,NC(=O)C1=CN(C2OC(COP(=O)([O-])OP(=O)([O-])OCC3OC(n4cnc5c(N)ncnc54)C(OP(=O)([O-])[O-])C3O)C(O)C2O)C=CC1.[Na+].[Na+].[Na+].[Na+] (centres undefined) [NADPH tetrasodium],103
5,Br.CN1C2CCC1CC(OC(=O)C(O)c1ccccc1)C2 (centres undefined),102
6,COc1cc2nccc(Oc3ccc(NC(=O)Nc4ccc(F)cc4F)c(F)c3)c2cc1OC,74.9

# Tested on: TDF
# Experiment: as above
# Settings: concentration: 10 µM; 24 h
# Procedure, shortened: as §1
row,SMILES,cell number
1,Cc1cccc(Nc2ccccc2C(=O)O)c1C [Mefenamic acid],107
2,OCC1=CC(O)C2C=COC(OC3OC(CO)C(O)C(O)C3O)C12 (centres undefined) [Aucubin],107
3,CCCCCCCCCCCCCC(=O)NC(C)C(O)c1ccccc1 [D-erythro MAPP],99.8
4,CCCCCCCCCCCCCCCCOCC(COP(=O)([O-])OCC[N+](C)(C)C)OC(=O)NC (centres undefined),95.7
5,OCC1OC(n2cnc3c(NC4CCCCC4)ncnc32)C(O)C1O (centres undefined) [N6-Cyclohexyladenosine],105
6,"CC(=O)Oc1ccccc1C(=O)Nc1ncc([N+](=O)[O-])s1 [2-{[(5-nitro-1,3-thiazol-2-yl)amino]carbonyl}phenyl acetate]",95.5
7,CN(C)CCC=C1c2ccccc2C=Cc2ccccc21.Cl [Cyclobenzaprine hydrochloride],103
8,COc1cc2c(cc1OC)-c1cc(=Nc3c(C)cc(C)cc3C)n(C)c(=O)n1CC2.Cl [Trequinsin.HCl],107
9,Cl.NCCS [Cysteamine hydrochloride],99.7
10,CCCCCCCCCCCCCCCC(O)C(N)CO (centres undefined) [Dihydrosphingosine],94.5
11,C[C@@H](c1nc(-c2ccc(C#N)cc2)cs1)[C@](O)(Cn1cncn1)c1ccc(F)cc1F,95
12,Cc1c(C)c2c(c(C)c1OC(=O)CCC(=O)O)CCC(C)(CCCC(C)CCCC(C)CCCC(C)C)O2 (centres undefined) [Tocopherol succinate],109
13,COC(=O)CNC(=O)C(=O)OC [methyl 2-(2-methoxy-2-oxoethylamino)-2-oxoacetate],109
14,CS(=O)(=O)CCNCc1nc(-c2ccc3ncnc(Nc4ccc(OCc5cccc(F)c5)c(Cl)c4)c3c2)cs1.Cl.Cl,99.7
15,CCCc1c(OCCCCc2nn[nH]n2)ccc(C(C)=O)c1O,101 and 110
16,CC1CNc2c(cccc2S(=O)(=O)NC(CCCN=C(N)N)C(=O)N2CCC(C)CC2C(=O)O)C1 (centres undefined) [Argatroban],104
17,C[n+]1cccc(C(=O)O)c1.[Cl-],94
18,CCC1=CC2CN(C1)Cc1c([nH]c3ccccc13)C(C(=O)OC)(c1cc3c(cc1OC)N(C)C1C(O)(C(=O)OC)C(OC(C)=O)C4(CC)C=CCN5CCC31C54)C2 (centres undefined) [Vinorelbine],9.75 ± 0.33
19,Cn1ccnc1 [1-Methylimidazole],105
20,C=CC(C)(O)CCC1C(C)(O)CCC2C(C)(C)CCCC21C (centres undefined) [Sclareol],90.1
21,CCOP(=O)(OCC)C(=Cc1cc(C(C)(C)C)c(O)c(C(C)(C)C)c1)P(=O)(OCC)OCC,101
22,OCC1OC(n2cnc3c(NC4CCCC4)nc(Cl)nc32)C(O)C1O (centres undefined) [2-Chloro-N6-cyclopentyladenosine],104
23,"Nc1ccn(C2CCC(CO)O2)c(=O)n1 (centres undefined) [2',3'-dideoxycytidine]",102
24,CC(C)C(CO)Nc1nc(Nc2ccc(C(=O)O)c(Cl)c2)c2ncn(C(C)C)c2n1 (centres undefined),112
25,COc1ccc(CC2c3cc(OC)c(OC)cc3CC[N+]2(C)C)cc1OC.[I-] (centres undefined) [Laudanosine methiodide],112
26,CC(=O)O.CSC(N)=NCCCC(N)C(=O)O [S-Methyl-L-thiocitrulline acetate],108
27,COc1cc(Nc2c(C#N)cnc3cc(OCCCN4CCN(C)CC4)c(OC)cc23)c(Cl)cc1Cl [Bosutinib],7.38
28,Cl.Cl.NCCNc1ncc(C(N)=O)c(Nc2cccc(C(F)(F)F)c2)n1.O.O [Syk Inhibitor II],84.7

# — the supplement of paper PMC7156485
